Results filed as inconclusive are left out. The source made the active and inactive calls. Calls come from the whole dose curve; as a rule, active = well fitted curve in either direction with a large enough effect (not every such curve was filed as active); inconclusive = small, poorly fitted or top-dose-only effect, or another doubt; inactive = flat fitted curve, though single readings scatter.
test: AP1 Signaling Pathway (AID 357); conditions: ME-180 (cervical carcinoma) AP-1-bla reporter, EGF-induced, beta-lactamase ratio, 5 h; at 17.2 µM (top of the series) unless noted;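 note: ME-180 reporter cells stimulated with EGF at its EC50 level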
From the text: NCGC Assay Overview: Activator protein-1 (AP-1), a transcription factor, plays an important role in tumor genesis by regulating genes involved in cell proliferation, differentiation, apoptosis, and angiogenesis. AP-1 activity is induced by a complex network of signaling pathways that involves extracellular signals, such as growth factors. The AP-1 protein complex formed from c-Fos and c-Jun binding to the AP-1 response element results in transcriptional activation of genes containing such elements within their promoter. Low molecular weight molecules have been discovered and developed to modulate various components of these signaling pathways, for example, MAP kinase inhibitors. However, many points of pathway modulation remain untested due to the lack of chemical probes making this signaling locus of general interest. Using a beta-lactamase reporter-gene under control of the AP-1 response element, a cell-based assay [CellSensor(TM) AP-1-bla ME-180 developed by Invitrogen Corp.] was used to measure EGF-induced signaling. Library compounds were measured for their ability to modulate positively or negatively the action of EC50 EGF on reporter gene activity. Compounds were screened in a titration series in 1536-well format. Positive and negative modulators were identified based on the AC50 values derived from the screening data.
NCGC Assay Protocol Summary: 2500 cells/5uL in Opti-MEM medium containing 0.5% dialyzed FBS, 0.1 mM NEAA, 1 mM sodium pyruvate and 10 mM HEPES was dispensed into 1536-well plates and cells were cultured at 37 degrees Celsius overnight. […] After centrifugation at 1000 rpm for 2 seconds the plates were incubated at 37 degrees Celsius for 5 hours. 1 uL of CCF4-dye mixture was added to each well. After incubated at room temperature for 2.5 hours the plates were measured on an EnVision plate reader at Excitation 405nm, Emission1=460nm and Emission 2=530nm. The %Activity was determined from the ratio of 460nm/530nm.
% is set by controls: 0 for no effect and ±100 for the full control effect.

Activity change, negative = inhibition, inactive:
COc1cc(C)nc(Oc2ccc(OCCOc3ccc(C)cc3)nn2)n1 -8.32%
Cc1c(-c2cccs2)[n+](=O)c2c(n1[O-])CCCC2 14.7%
COc1ccc(C2=Nn3c(nnc3-c3ccccn3)SC2)cc1OC -18.1%
Cc1cc(C)n(C(=O)CNC(=O)c2ccc3c(c2)OCCO3)n1 -0.109%
CCOc1ccccc1N1CCN(c2nc3ccccc3nc2C(C#N)C(=O)OC(C)C)CC1 (stereo not given) 16.5%
Cn1c(OCc2cccnc2)nc2c1c(=O)n(Cc1ccc(Br)cc1)c(=O)n2C -26.8%
COc1cccc(C2=CC(c3ccccc3)n3nnnc3N2)c1 (stereo not given) -3.96%
Cc1cccn2c(=O)c3cc(C#N)c(=N)n(Cc4ccncc4)c3nc12 6.9%
Cc1c(C2Nc3ccccc3NC3=C2C(=O)CC(C)(C)C3)cnn1C (stereo not given) -9.46%
CC1(C)Cc2c(C#N)c(SCC(=O)c3ccccc3)nc(N3CCCC3)c2CO1 24.5%
Cc1nc2c(c(=O)n1CC1CCCO1)c1nc3ccccc3nc1n2CC(C)C (stereo not given) 2.75%
COc1ccc(N2CCN(C3CC(=O)NC3=O)CC2)cc1 (stereo not given) -0.252%
Cc1ccc(/C=c2\sc3n(c2=O)CN(c2ccc(Br)cc2)CN=3)o1 25.9%
Cc1ccc(S(=O)(=O)c2cc3c(=O)n4ccccc4nc3n(C)c2=N)cc1 23.8%
Cn1c(=O)c2c(nc(NCc3ccc4c(c3)OCO4)n2Cc2ccc(F)cc2)n(C)c1=O -26%
O=C(CSc1nc2ccccc2s1)Nn1cnnc1 3.59%
C=CCc1cccc(/C=N/n2cnnc2)c1O -1.43%
O=C(CCC1CCCC1)N1CCC(N2CCN(c3ccccc3)CC2)CC1 -5.6%
COc1cc(C2C(C#N)=C(N)Oc3cc(C)n(Cc4ccccn4)c(=O)c32)cc2c1OCO2 (stereo not given) -7.44%
O=C1C(=O)N(Cc2cccnc2)C(c2ccccn2)/C1=C(/O)c1ccc(F)cc1 (stereo not given) 10.7%
CC(C)c1[nH]c(=O)c(C#N)c2c1CSC(C)(C)C2 -3.98%
COc1ccc(Oc2nc3c(c(=O)n(C)c(=O)n3C)n2Cc2cccc(OC)c2)cc1 -6%
CSc1nnc(C)c(=O)[nH]1 -4.3%
CC1CCc2cc(F)cc3c(O)c(C(=O)Nc4cnccn4)c(=O)n1c23 (stereo not given) -8.92%
O=C1NC2c3ccccc3C(=O)N2c2c1cnn2-c1ccccc1 (stereo not given) -6.7%
CCCCc1c(O)nc(SCCN(C)C)n(-c2ccccc2)c1=O 10%
CNc1oc(-c2ccccc2Cl)nc1C#N -4.94%
CC1(C)CC(=O)C2=C(C1)N(Cc1ccco1)C(=O)C2(NC(=O)c1cccnc1)C(F)(F)F (stereo not given) -3.2%
c1coc(-c2nc3nc4ccccc4nc3n2-c2ccc3c(c2)OCCO3)c1 -28.6%
Nc1nnnn1/N=C/c1ccco1 2.89%
O=C(C1=C(O)C(=O)N(CCN2CCOCC2)C1c1cccnc1)c1cc2ccccc2o1 (stereo not given) 8.94%
Oc1ccc2c(c1)C1CCCC1(N1CCOCC1)O2 (stereo not given) -13.6%
C[C@]12CC[C@@H]3c4ccc(O)cc4C(=O)C[C@H]3[C@@H]1CC[C@@H]2O 0.317%
CC1CCc2cc(F)cc3c(O)c(C(=O)NCC4CCCO4)c(=O)n1c23 (stereo not given) -6.28%
CC(=O)c1c(OCC(=O)O)ccc2c(C)cc(=O)oc12 15%
CCOC(=O)c1c2c(c(=S)n(-c3ccccc3)c1N)CCC2 -21.8%
CS(=O)(=O)CCC(C(=O)n1nnc2ccccc21)N1C(=O)c2ccccc2C1=O (stereo not given) -2.33%
CCOC(=O)c1cc(CC)sc1NC(=O)C1CC1 -23.9%
CCC1(C)Cc2c(sc3c2c(=O)n(C)c2nnc(SCC(=O)c4ccc(Cl)cc4)n32)CO1 (stereo not given) -5.39%
CCn1c(SC(C)C(=O)O)nc2sc3c(c2c1=O)CCC3 (stereo not given) 2.76%

— PubChem BioAssay (NCATS)
